# Bioassay records from PubChem.
# HT1080-NT tox = kills 2HG-producing HT-1080-NT fibrosarcoma cells. AID 686970. HT-1080-NT fibrosarcoma viability, CellTiter-Glo ATP luminescence, 48 h. Potency, µM (titrated, usually from 46.1 µM), for the others: at the highest dose activity, negative = less viability, actives largely listed as cytotoxic. hit rate 1.6% among 360,000;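 note: NT is the 2HG producing partner of a matched IDH1 knockdown line; 0% = DMSO-treated cells and -100% = media-only wells without cells; nearly all actives have a fitted effect of over 55% in size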
#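 Luminescent CellTiter-Glo readout after 48 hours of compound exposure at 37 degrees C defined viability of HT-1080-NT cells. Activity was normalized to DMSO wells and cell-free media wells; concentration-response curves were fitted and assigned curve classes.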
# ATXN2 expr inh = reduces ATXN2 reporter expression in HEK-293 cells; HEK-293 ATXN2-luciferase reporter, luminescence, 24 h; Potency, µM (highest dose often 57 µM), without a hit: at the top dose activity change, negative = inhibition, hits mostly inhibitors; hit rate 0.72% among 360,000; note: % is set by controls: 0 for no effect and ±100 for the full control effect; nearly all actives have a fitted effect of over 55% in size
#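 qHTS (up to 57 uM final) was run with 24 h compound exposure of reporter cells at 37 °C. Each well was multiplexed: SteadyGlo luminescence measured ATXN2-luciferase expression after a fluorogenic Gly-Phe-AFC viability readout (25 uM final).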
# TGFb inhibitor = blocks TGF-b signaling; HepG2 CAGA-GFP TGF-b/SMAD3 reporter, GFP fluorescence, 18 h; TGF-beta stimulated, 500 pg/mL final; Potency, µM (doses to about 46.1 µM), inactives show top-dose activity, negative = inhibition, actives largely listed as inhibitors; hit rate 1.2% among 410,000; AID 588855; note: % is set by controls: 0 for no effect and ±100 for the full control effect; nearly all actives have a fitted effect of over 65% in size
#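 GFP signal (ex488/em500-530) from TGF-beta-stimulated HEPG2 CAGA-GFP cells, 500 pg/mL final, 18 h at 37 degrees C in DMEM plus 1% FBS, normalized to unstimulated and DMSO-stimulated controls.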
# HepG2 tox = counter-screen for TGF-b inhibitors: cytotoxicity in HepG2 cells | Potency, µM (titrated, usually from 46.1 µM), without a hit: at the highest dose activity change, negative = cytotoxicity, actives largely listed as cytotoxic | hit rate 0.76% among 410,000 | HepG2 CAGA-GFP viability, ATP luminescence, 18 h
#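 CellTiter-Glo luminescence gave cytotoxicity after 18 hours at 37 degrees C. The cells were HepG2 CAGA-GFP in 1% FBS DMEM, stimulated with 500 pg/mL TGF-beta after compound addition. %Activity was normalised to no-cell wells (complete cell-killing) and DMSO (no toxicity), and curves were fitted and classified.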
# HT1080 IDH1KD tx = toxicity to HT-1080 IDH1 knockdown cells (counter line); HT-1080 IDH1 knockdown viability, ATP luminescence, 48 h; Potency, µM (titrated, usually from 46.1 µM), inactives show at the top dose activity, negative = toxicity, usual class: cytotoxic; hit rate 2% among 360,000;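 note: 0% = DMSO wells and -100% = cell-free medium wells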
#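 In this qHTS, HT-1080 cells depleted of IDH1 are exposed for 48 h at 37 °C to compound titrations. Toxicity is scored from CellTiter-Glo luminescence, with DMSO as full viability and medium alone as none.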
# ATXN viability = cell viability loss in ATXN counter-screen | S2 cells (HEK-293 line with an ATXN2-luciferase reporter) viability, CellTiter-Fluor protease fluorescence, 24 h | Potency, µM (top dose mostly 56.7 µM), hits mostly cytotoxic | hit rate 0.49% among 400,000; note: nearly all actives have a fitted effect of over 40% in size
# Numbers without * were called inactive; i = inactive; ? = inconclusive; · = not tested or not shown; [ ] = another dose, or the depositor's remark. A selection: hits, their analogues and other compounds. The true share with any hit is near 3.9%. Calls come from the whole dose curve; as a rule, active = well fitted curve in the direction sought with a large enough effect; inconclusive = small, poorly fitted or top-dose-only effect, or another doubt; inactive = no such curve, though single readings can be large; an effect the other way counts as inactive or inconclusive. Potency is the fitted concentration of half-maximal effect.
SMILES,HT1080-NT tox,ATXN2 expr inh,TGFb inhibitor,HepG2 tox,HT1080 IDH1KD tx,ATXN viability
O=C(COC(=O)CNC(=O)C1CCCCC1)NC1CC1,·,·,5.0%,14.7%,·,·
CC(C)(C)C(=O)Nc1cc(-c2cccc(Br)c2)nn1-c1ccccc1,·,-26.7%,-23.3%,-17.8%,·,?
C#CCOCCOCCOCCNc1nc(N2CCN(C(=O)CCCCCCCCCCNC(=O)Cn3cc(C[C@@H](C)O)nn3)CC2)nc(N2CCN(C(=O)CCCCCCCCCCNC(=O)[C@@H](CCSC)n3cc(CCO)nn3)CC2)n1,?,-7.8%,8.3%,4.4%,20.6µM*,i
COc1ccc(/C=N/NC(=O)c2ccoc2C)cc1COc1c(C)cccc1C,4.61µM*,-16.1%,-15.7%,-36.3%,5.17µM*,?
O=C1c2ccccc2C(=O)c2c1cccc2N1CCCC1,-14.8%,10.1%,?,-59.2%,-17.1%,?
CC(=O)Nc1ccc(NC(=O)c2nc(S(=O)(=O)Cc3cccc(C)c3)ncc2Cl)cc1,9.2µM*,?,?,-147.4%,5.8µM*,?
COc1cc(-c2nnc(CSc3nnc(Nc4ccc(C(C)C)cc4)s3)o2)cc(OC)c1OC,?,-59.0%,?,-36.8%,16.4µM*,?
O=C(c1ccc(CS(=O)c2ccccc2Cl)o1)N1CCOCC1 (configuration not stated),-3.2%,-3.4%,2.6%,-4.2%,10.7%,i
Cc1[nH]c2ccccc2c1/C=C/c1c(C)[nH]c2ccccc12,·,·,6.31µM*,-47.9%,·,·
c1c2c(cc3sc(N4CCOCC4)nc13)OCCO2,-24.7%,6.31µM*,0.0%,-58.4%,?,i
COc1cc(/C=C/C(C)=O)cc(OC)c1OC,-8.5%,35.4%,0.0%,18.0%,0.2%,i
CN[C@@H]1C[C@H]2O[C@@](C)([C@H]1OC)n1c3ccccc3c3c4c(c5c6ccccc6n2c5c31)C(=O)N[C@H]4O,·,1.22µM*,·,·,·,·
COc1ccc(C(=O)NC(C)c2ccccc2)cc1Br (configuration not stated),-1.2%,-1.8%,-8.0%,-5.0%,1.7%,i
Cc1cccc(N(C(=O)c2snc(C(N)=O)c2N)C(C(=O)NCc2ccccc2)c2ccncc2)c1 (configuration not stated),18.4µM*,?,?,-68.1%,?,?
CCCCNS(=O)(=O)CCNCCc1ccccc1,5.5%,5.9%,2.7%,-0.6%,9.8%,i
CC1=C(C(=O)Nc2ccccc2)C(CC(C)C)n2nc(SCc3ccccc3C)nc2N1 (configuration not stated),·,6.4%,-4.3%,-12.9%,·,i
CCc1nnc(SCc2ccc(F)cc2Cl)c2cc3sc(C)cc3n12,·,·,-12.4%,-16.3%,·,·
CCN1CCN(Cc2ccc(NC(=O)c3ccc(C)c(NC(=O)N4CCNC4=O)c3)cc2C(F)(F)F)CC1,0.0%,?,?,-48.0%,-14.0%,?
O=C(CNCc1ccccc1)Nc1ccc(Oc2ccccc2)cc1,7.31µM*,-6.5%[11.3 µM],0.2%,-0.9%,6.51µM*,i
NC(=O)c1cccc(Nc2nc(C(N)Cc3ccc(C(F)(F)F)cc3)cs2)n1 (configuration not stated),7.31µM*,28.2µM*,?,-102.6%,?,?
CCOC(=O)c1ccccc1NC(=O)C1CCCO1 (configuration not stated),-3.4%,-5.7%,-3.5%,-33.3%,-4.4%,i
COc1ccc(CN=Cc2c(O)[nH]c3ccccc23)cc1,0.0%,-10.5%[11.3 µM],-26.3%,-27.0%,-0.6%,?
COc1cccc(CNC(=O)c2ccc(-c3nc(CSc4ccccc4)c(C)o3)cc2)c1,·,6.7%,12.9%,1.0%,·,i
Cc1cccc(CNC(=O)C2CCN(S(=O)(=O)c3ccc4c(c3)CCCN4C(=O)C3CCC3)CC2)c1,·,-8.1%,?,5.7%,·,i
CC(C)(C)c1cc(C(=O)NNC(=O)Nc2ccccc2)n(Cc2ccccc2)n1,-12.3%,·,-25.6%,-27.7%,1.2%,?
SMILES,HT1080-NT tox,ATXN2 expr inh,TGFb inhibitor,HepG2 tox,HT1080 IDH1KD tx,ATXN viability
CCN(CC)CCNc1ccc(CO)c2sc3ccccc3c(=O)c12,11.6µM*,28.2µM*,?,-15.3%,20.6µM*,31.6µM*
CCOC(=O)c1ccc(N2C(=O)c3n[nH]c(-c4ccco4)c3C2c2cccc(F)c2)cc1 (configuration not stated),·,?,?,15.8µM*,·,?
Nc1ncnc2c1c(-c1cnc3[nH]ccc3c1)nn2C1CCCC1,·,19.3µM*,·,·,·,·
COc1ccc(Nc2oc(COc3ccc(OC)cc3)nc2C#N)cc1,-15.6%,14.1µM*,-11.2%,-16.3%,-19.2%,i
CCOc1ccccc1NS(=O)(=O)c1c(-c2ccc(C)cc2)csc1C(=O)OC,·,-7.8%,?,-26.1%,·,i
CN(C)c1c(Cl)cc(/C=C/c2ccnc3ccccc23)cc1Br,·,·,?,-26.4%,·,·
CC(C)(C)n1ncc2c(=O)n(Cc3ccc(Cl)c(SC(F)(F)F)c3)cnc21,·,·,1.4%,-11.2%,·,·
COc1cc2cc(OC(C)=O)c3cc4c(cc3c2c(OC)c1OC)OCO4,15.0%,8.8%,·,·,22.2%,i
